# HTRA1 inhibitor: HTRA1 (human) protease inhibition; Q92743; AID 504803; inhibition, % at 5.96 µM; hit rate 0.5% among 340,000; recombinant HTRA1, FP-rhodamine activity-based probe, fluorescence polarization; in the data active = inhibition above about 36%;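 note: 0% = enzyme with DMSO and 100% = wells lacking enzyme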
# Target sequence (Q92743 whole entry, looked up): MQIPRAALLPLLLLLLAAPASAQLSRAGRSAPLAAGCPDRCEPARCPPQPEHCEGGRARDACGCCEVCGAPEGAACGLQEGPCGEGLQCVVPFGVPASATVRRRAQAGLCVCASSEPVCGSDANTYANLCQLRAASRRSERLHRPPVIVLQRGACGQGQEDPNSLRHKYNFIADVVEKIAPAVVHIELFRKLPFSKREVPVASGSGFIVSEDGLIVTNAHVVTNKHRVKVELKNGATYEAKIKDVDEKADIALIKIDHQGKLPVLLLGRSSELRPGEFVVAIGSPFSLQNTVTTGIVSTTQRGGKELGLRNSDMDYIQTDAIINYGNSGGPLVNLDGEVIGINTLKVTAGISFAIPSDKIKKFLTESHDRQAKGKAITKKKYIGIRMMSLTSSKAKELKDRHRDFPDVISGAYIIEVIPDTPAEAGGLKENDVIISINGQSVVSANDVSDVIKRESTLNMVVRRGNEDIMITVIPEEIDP
# PAFAH1B3 FP inh: PAFAH1B3 (human) inhibition | recombinant PAFAH1B3, FP-rhodamine probe, fluorescence polarization | Q15102 | inhibition, % at 3.39 µM | AID 492972 | hit rate 0.28% among 340,000;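 active = inhibition above the screen-wide average of all tested compounds plus 3 SD, cut at about 25% in these data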;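 note: 0% = enzyme with DMSO only and 100% = wells lacking PAFAH1B3 protein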
# DAGLB inhibitor: blocks human DAGLB lipase activity; Q8NCG7; HEK293T DAGLB membrane lysate, EnzChek fluorogenic substrate; inhibition, % at 5.17 µM; hit rate 0.059% among 340,000; in the data active = inhibition above about 34%;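 note: 0% = enzyme with vehicle and 100% = wells lacking enzyme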
# PAFAH1B2 FP inh: PAFAH1B2 (human) inhibition; P68402; recombinant PAFAH1B2, FP-rhodamine activity probe, fluorescence polarization; inhibition, % at 3.39 µM; hit rate 1.2% among 340,000; AID 492953;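 active = inhibition above the mean of all tested compounds plus 3 SD, cut at about 24% in these data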;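 note: 0% = enzyme with DMSO and 100% = wells lacking PAFAH1B2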
# PAFAH2 FP inh: PAFAH2 (human) inhibition. Q99487. recombinant PAFAH2, FP-rhodamine activity probe, fluorescence polarization. inhibition, % at 3.39 µM. hit rate 0.99% among 340,000;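 active = inhibition above the mean over all tested compounds plus 3 SD, cut at about 30% in these data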;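 note: inhibitors block probe labeling of enzyme so polarization drops; 0% = enzyme with DMSO and 100% = wells lacking PAFAH2 protein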
# pPAFAH FP inh: pPAFAH (human) enzyme inhibition | Q13093 | recombinant pPAFAH, FP-rhodamine probe fluorescence polarization | inhibition, % at 3.39 µM | hit rate 1.5% among 330,000 | AID 463082;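 active = inhibition above the mean inhibition across the screen plus 3 SD, cut at about 25% in these data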;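 note: inhibitors block binding of the rhodamine activity-based probe so polarization drops; 0% = enzyme with DMSO and 100% = wells lacking pPAFAH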
# Active calls of the source: *; . = no result given. An excerpt weighted towards active compounds, which were near 2.8% of everything screened.
SMILES,HTRA1 inhibitor,PAFAH1B3 FP inh,DAGLB inhibitor,PAFAH1B2 FP inh,PAFAH2 FP inh,pPAFAH FP inh
Cc1c(Cl)ccc2c1NC(=O)[C@]21N[C@@H](CCC(N)=O)[C@H]2C(=O)N(c3ccc(F)cc3)C(=O)[C@H]21,-3,14,5,0,3,13
CC[C@@]1(C(=O)OC)N[C@H](CN(C)S(=O)(=O)c2ccc(OC(F)(F)F)cc2)[C@@H]2C(=O)N(C)C(=O)[C@@H]21,6,8,-2,8,-10,-1
Cc1ccc(SCC2(O)CCN(C(=O)c3ccc(Cl)cc3)CC2)cc1,-15,-2,-4,6,-2,28*
Cc1cc(C(C)(C)C)cc(C)c1COC(=O)c1cccnc1,-7,12,-5,-4,-3,4
COCCNC(=O)Cn1cnc2c(cnn2-c2ccc(C)cc2)c1=O,-11,8,1,5,7,-2
CC(C)(C)NC(=O)C1CCN(S(=O)(=O)c2ccc(Br)cc2)CC1,2,10,-1,29*,-2,1
Oc1cccc(O)c1O,.,.,.,.,.,96*
COC(=O)c1sc(-c2ccc(Cl)cc2)cc1NC(=O)/C=C/C(=O)O,8,5,19,27*,-2,3
CC(C)CNC1=CC(=O)CC(c2ccco2)C1 (stereo not drawn),15,3,2,5,18,10
CC1CC(C)CN(CCCNC(=O)c2ccc(CS(=O)(=O)Cc3ccccc3F)o2)C1 (stereo not drawn),1,8,1,0,1,6
COc1cc(/C=C2\C(=N)N3N=C(N4CCOCC4)SC3=NC2=O)ccc1OC(=O)c1ccccc1,6,1,5,12,26,15
O=C([C@H](Cc1ccccc1)NS(=O)(=O)c1ccc(Cl)cc1)N1CC[C@@]2(O)CCCC[C@H]2C1,-8,4,5,30*,26,5
Cn1cccc1CC(=O)NNC(=S)Nc1ccc(Cl)cc1Cl,1,4,4,9,-7,26*
CCN(c1ccc(N=Cc2c(O)n(Cc3ccc(OC)cc3)c(=O)c3ccccc23)cc1)C(C)C,4,21,-2,11,18,.
CCCc1ccc(OCc2ccc(C(=O)N3CCSCC3)o2)cc1,-12,9,-6,1,-4,25*
ClCCn1c(CCl)nc2ccc(Cl)cc21,2,.,-6,.,.,.
CCc1ccc(S(=O)(=O)/N=C2\C=C(Nc3ccc(C(=O)O)cc3)C(=O)c3ccccc32)cc1,33,58*,11,32*,50*,33*
COc1cccc(C(=O)OCC(=O)Nc2sc3c(c2C(N)=O)CCC3)c1O,5,5,2,4,19,28*
O=C(c1cc([N+](=O)[O-])ccc1N1CCOCC1)N1CCN(S(=O)(=O)c2cc(Cl)ccc2Cl)CC1,-1,-1,1,-2,7,0
CCOC(=O)c1c(-c2ccc(-c3ccccc3)cc2)csc1NC(=O)C1C2CCC(O2)C1C(=O)O (stereo not drawn),-36,5,12,-2,-3,28*
CCC(C)(C)C1CCc2[nH]nc(C(=O)NCCNC(=O)OC(C)(C)C)c2C1 (stereo not drawn),0,2,-1,28*,4,5
CCn1c(=O)c(=O)n(CC)c2cc(S(=O)(=O)Nc3ccc(C)cc3)ccc21,-5,4,-1,0,8,26*
O=C1NN(c2ccc(Cl)c(Cl)c2)C(=O)/C1=C/c1cccc(OC(=O)c2cccs2)c1,.,.,.,.,.,57*
CCOc1ccc(-n2c(SCC(=O)N3CCC(C(=O)O)CC3)nc3ccccc3c2=O)cc1,-3,7,-2,5,-3,8
Cc1cc(C)n(-c2ccc(NC(=O)C3CCN(Cc4ccccn4)CC3)cc2)n1,-4,0,-1,1,2,0
CCc1cccc(C)c1NC(=O)COC(=O)c1cc([N+](=O)[O-])ccc1N1CCOCC1,4,4,0,2,4,6
CCCCCCc1cc2cc(S(=O)(=O)c3ccc(F)cc3)c(=O)oc2cc1O,-4,2,4,1,8,14
CC1CC(C)CN(C(=O)CN2C(=O)NC(c3ccccc3)(c3ccccc3)C2=O)C1 (stereo not drawn),-7,0,1,26*,-1,3
Cc1nc2[nH]c(=S)[nH]c(=O)c2nc1C,1,-1,0,7,0,.
O=C(COc1ccc(S(=O)(=O)NC2CCCCC2)cc1)NCCC1=CCCCC1,-19,-2,-1,2,7,28*
